The results in this text go back to the supplement of paper PMC9477273.

The assay deals with DRIVER-selected RNA biosensor (aptazyme) pool. In words: maximum fold change of ribozyme cleavage across biosensor pool versus no-compound control; higher = stronger biosensor response (ligand inhibits cleavage). The note with it: 10 µM. In a few lines:
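A pool of 1,730 ribozyme biosensors, resynthesized on an array, was transcribed with T7 at 37°C for 15–30 min in 9 mM rNTPs, with one compound present at a final 10 µM (added from a 10x DMSO stock). Reverse transcription followed at 50°C, and the cleaved and uncleaved products were PCR-barcoded and counted by Illumina sequencing. The reported fold change of cleavage is the highest value across all biosensors, taken as the ratio of cleaved:uncleaved read fractions relative to a no-compound condition and corrected with reference sequences.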
The compound `CC(=Cc1ccccc1)/C=C1N=C(/C=C/c2ccccc2)OC/1=O` returned a maximum fold change of 2.27.
With `COc1ccc(C(=O)Cn2c3ccccc3n3nc(-c4ccccc4)nc23)cc1OC` the figure was 4.22; with `COc1ccc(/C=C2N=C(c3ccc(Cl)c(Cl)c3)OC2=O)cc1`, 2.84.
With `Cc1ccccc1-c1nc(CS(=O)(=O)CC(=O)NC2CCCCC2C)c(C)o1` (stereo unspecified) the figure was 2.07; with `COc1ccc(-c2nc(CS(=O)(=O)CC(=O)NC3CCC(C)CC3)c(C)o2)cc1` (stereo unspecified), 2.18; with `CS(=O)(=O)c1ccc2nc(NC(=O)c3cc4ccccc4o3)sc2c1`, 7.28.
With `COc1ccc(-c2cn3c(C)c(C(=O)NCCCOC(C)C)sc3n2)cc1` the figure was 2.79; with `CCOC(=O)c1c(C)c(-c2ccccc2)n(CC(=O)NCCN(C)C)c1C`, 2.04; with `Cc1cc2cc(CNC(=O)C3CCCC3)ccc2[nH]1`, 5.24.
`C=C(C)Cn1c(NCCCN2CCOCC2)nc2c1c(=O)[nH]c(=O)n2C` came in with a maximum fold change of 2.3.
With `N/C(=N\OC(=O)N1CCOCC1)c1ccccn1` the figure was 2.1.
